Experimental data reported in PubChem BioAssay AID620 (Sanford-Burnham Center for Chemical Genomics, 2007).
The whole screen tested about 87,000 compounds, of which about 360 (0.41%) were called active. This is one part of a sample in which actives are shown more often than they occur. Values without a mark were called inactive. Cut-off read from the data, not from the text of the source: active = cytotoxicity above about 50%; inactive = the rest.

assay: cytotoxicity in HT1080 fibrosarcoma cells, cell-based, fluorescence readout (AID 620); conditions: HT1080 viability, at 10 µM, active compounds read high;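 note: cells exposed to compound overnight then 4 h with Alamar Blue; 0% = vehicle DMSO and 100% = killing control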

SMILES | cytotoxicity
Nc1cccc2cnccc12 | 20.7%
CN(C)CCNC(=O)c1coc(=O)c(Br)c1 | -5.5%
COc1ccc(CCN/C=C2/CC(=O)NC2=O)cc1OC | 0.2%
c1ccc(-n2nnnc2SCCCSc2nc3ccccc3s2)cc1 | 5.7%
Cc1[nH]nc2c1C(C(C)C)C(C#N)=C(N)O2 (stereo unspecified) | 11.3%
CCOC(=O)N1CCC(NC(=O)C2CCCN(S(=O)(=O)c3ccc4c(c3)oc(=O)n4C)C2)CC1 (stereo unspecified) | -2.4%
CCSc1nnnn1-c1ccccc1 | 11%
Cc1c(C(=O)Nc2nnc(C(F)(F)F)s2)oc2ccccc12 | 82.5% (active)
CCCCCCCCCCn1c2c(c(=N)c3c1CCC3)CCC2 | 38.3%
CCOC(=O)c1c(C)sc2c1N(C(=O)CN1CCOCC1)c1cc(Cl)ccc1S2 | 12.4%
CCOc1ccc2nc(NC(=O)C3CCN(c4cnccn4)CC3)sc2c1 | -5.6%
N#CC1=C(N)Oc2cc3ccccc3cc2C1c1cccs1 (stereo unspecified) | -2.7%
COc1ccc(C2=NOC(C(=O)NCc3ccc(F)cc3)C2)cc1OC (stereo unspecified) | 57.2% (active)
Cc1ccc2nc(SCC(=O)Nc3cc(C(F)(F)F)ccc3N3CCOCC3)[nH]c2c1 | 62.5% (active)
Fc1ccc(-c2cc3nc4c(c(N5CCOCC5)n3n2)CCCC4)cc1 | -15.8%
O=c1cc(-c2ccccc2)[nH]c2ccccc12 | 67.1% (active)
CCc1ccccc1NS(=O)(=O)c1ccc2[nH]cc(C(=O)NCC3CCCO3)c(=O)c2c1 (stereo unspecified) | 3.1%
CCOC(=O)c1cc(-c2ccc(C)o2)nn1CCC#N | 0.3%
COc1ccc2c(c1)Sc1ccccc1N2CCN(C)C | 58.8% (active)
Nc1c(C(=O)NCc2ccccc2)nnn1Cc1ccc(F)cc1 | 1.7%
OC(CCCCN1CCCCC1)c1ccccc1 (stereo unspecified) | -4.7%
CC(C)OC(=O)c1cccnc1SCc1cc(=O)n2ccccc2n1 | -0.4%
CC(=O)NC1=NN(C(C)=O)C(C)(c2cccs2)S1 (stereo unspecified) | 65.3% (active)
Cc1ccc(Cn2c(-n3nc(C)cc3C)nc3c2c(=O)[nH]c(=O)n3C)cc1 | -7.9%

SMILES | cytotoxicity
Clc1ccc(C2C3=C(Nc4ncnn42)c2ccccc2CC3)cc1 (stereo unspecified) | -2.4%
CCCCCCSC1=C(C#N)C(c2ccc(C)o2)CC(=O)N1 (stereo unspecified) | 29.7%
Cc1cc(C)c2c(c1)cc(C)c1nnc(SCC(=O)Nc3cc(C)on3)n12 | 20.3%
CCOC(=O)CNc1c(-c2ccc(O)cc2)nc2ccc(Cl)cn12 | 36.6%
CC(C)(C)c1csc(NC(=O)Cn2c(=O)oc3ccccc32)n1 | -6.8%
O=C(NCC(c1cccs1)N1CCOCC1)c1ccc(Cl)s1 (stereo unspecified) | 62.9% (active)
Cc1ccccc1-n1c(SCC(=O)N2CCOCC2)nc(O)cc1=O | 3.4%
COc1ccc(CCN(C)C(=O)N2CCOCC2)cc1OC | -5.8%
COc1ccc(-c2cc(C(F)(F)F)nc(S(C)(=O)=O)n2)cc1 | 11.7%
CCOc1ccccc1NC(=O)Cn1nnc(C(=O)NCc2ccco2)c1N | 56.8% (active)
O=C(CCn1c(=S)[nH]c2ccccc2c1=O)N1CCOCC1 | -2.8%
CCOc1ccc(-c2cc(C(=O)N3CCN(C)CC3)c3ccccc3n2)cc1 | 3.8%
Cc1cc(=O)[nH]c(-n2nc(C)cc2C)n1 | -0.8%
CCOc1ccccc1NS(=O)(=O)c1ccc(Br)s1 | 20.7%
O=C(Nc1ccc(N2CCN(C(=O)c3ccco3)CC2)c(Cl)c1)c1cc2ccccc2o1 | 81.6% (active)
COCCCNC(=O)c1cccc(C(=O)NCCCOC)c1 | 0.6%
CN(C)CCCNC(=O)CC(c1ccccc1)c1ccccc1O (stereo unspecified) | 5.3%
COC(=O)c1ccc(NC(=O)CSc2nc3cccnc3n2C)cc1 | -2.4%
COc1cc(C2C(C#N)=C(N)Oc3cc(O)ccc32)cc2c1OCO2 (stereo unspecified) | -6.6%
CCN(CC)c1ccc(-c2nn3c(-c4n[nH]c5c4CCC5)nnc3s2)cc1 | 55.1% (active)
CN1CCN(CCCN2c3ccccc3Sc3ccc(C(F)(F)F)cc32)CC1 | 7.7%
O=C(O)c1ccccc1C(=O)N1CCN(c2cccc(Cl)c2)CC1 | 8.7%
COc1ccc2nc(NC(=O)CCn3cccc3)sc2c1 | 2.1%
CN(C(=O)c1cc2n(n1)C(C(F)(F)F)CC(c1ccco1)N2)c1ccccc1 (stereo unspecified) | 56.4% (active)

SMILES | cytotoxicity
CC1CCCCC1NC(=O)CCn1c(=O)oc2ccccc21 (stereo unspecified) | -4%
COc1ccc([C@H]2[C@@H](C#N)[C@H](C#N)N3CCCN23)cc1 | 5.9%
CC1C(=O)CCN(C(C)C)C1C (stereo unspecified) | -13.7%
CCC(C(=O)NC1CCCC1)N(Cc1cccs1)C(=O)Cn1nnc(-c2ccc(OC)c(OC)c2)n1 (stereo unspecified) | -0.6%
Cc1onc(-c2ccccc2)c1C(=O)Nc1ccccc1N1CCOCC1 | 3.3%
CCc1c(C)nc2ncnn2c1NCCc1ccccc1 | -9.2%
CCOC(=O)CSCC(=O)Nc1ccc(S(=O)(=O)N2CCCCC2)cc1 | 6.7%
CCOC(=O)C1Cc2ccccc2CN1 (stereo unspecified) | -7.6%
Cc1ccc(S(=O)(=O)NCc2cccnc2)s1 | -11.9%
CCOC(=O)C1=C(C)NC2=C(C(=O)CC(c3cccs3)C2)C1c1cccs1 (stereo unspecified) | 5.7%
O=C(O)C1CC=C(Cl)CC1C(=O)NCC1OCCc2ccccc21 (stereo unspecified) | 22.3%
Cc1cc(C(C)(C)C)nc2[nH]n(-c3ccccc3)c(=O)c12 | -2.1%
CCCCCCCCCn1c2c(c(=N)c3c1CCC3)CCC2 | 51.6% (active)
O=S(=O)(Nc1cccc2c1ccc1cccn12)c1cccs1 | -4.6%
COc1ccc2nc(NCc3ccccc3)[nH]c2c1 | 24.9%
Cc1ccc(NC(=O)c2oc3c(c2C)C(=O)CC(C)(C)C3)cc1 | -0.8%
COc1ccc(-n2nnc3c(=O)n(C/C=C/c4ccccc4)cnc32)cc1 | -3.8%
Cc1ccc(S(=O)(=O)N2C(=S)SCC2(C)C)cc1 | 14.3%
COc1ccccc1N1CCN(Cc2nc(N)nc(Nc3ccc(C)cc3)n2)CC1 | -2.7%
Cc1nnc(Sc2nc3c(c(=O)[nH]c(=O)n3C)n2Cc2ccccc2Cl)s1 | 1%
CCOC(=O)C1CCCN(Cc2ccccc2OCC)C1 (stereo unspecified) | 8.9%
CCc1ccccc1NC(=O)CN1C(=O)C2CCCN2c2ncc(Cl)cc21 (stereo unspecified) | -1.2%
O=C(OCn1ncc(Br)c(Br)c1=O)c1c(F)cccc1F | 100% (active)
Cc1cc(N2CCN(C(=O)c3ccco3)CC2)n2ncc(-c3ccccc3)c2n1 | 5.6%

SMILES | cytotoxicity
COC(=O)[C@H](CCSC)NC(=O)Nc1ccc(OC)c(Cl)c1 | -10.8%
CC(=O)n1cc(Nc2ccccc2C(=O)O)c2ccccc21 | 0.2%
COc1ccc(-c2nnc3n2N=C(C)CS3)cc1 | -10.3%
CCOCCOC(=O)c1[nH]c2c(c1C)C(=O)CC(c1ccc(N(C)C)cc1)C2 (stereo unspecified) | -3.6%
CCOC(=O)c1[nH]c(C)c(C(=O)Nc2ccc(C)c(C)c2)c1C | -11.9%
COc1ccc(NC(=O)c2cc(CN3C(=O)c4ccccc4C3=O)ccc2OC)cn1 | -0.1%
Cc1ccc2c(c1)c1c3n2CCN(C(=O)C2CC2)C3CCC1 (stereo unspecified) | -15.3%
CCC1=C(C)N(CCCC(=O)O)C(=O)NC1c1cccc(Cl)c1Cl (stereo unspecified) | -11.7%
CCOc1ccccc1C(=O)N1CCN(c2cccc(Cl)c2)CC1 | 50.8% (active)
CCc1cc(=O)oc2cc(OCC(=O)N(CC)CC)c(Cl)cc12 | 2.2%
CCSc1nnc(NC(=O)c2ccc3c(c2)OCO3)s1 | 55.2% (active)
COC(=O)CSc1nc(-c2ccc(F)cc2)cc(C(F)(F)F)n1 | -10%
CCN(CC)C(=O)CN(C#N)c1nc(NC(C)C)nc(NC(C)C)n1 | -2%
COc1ccc2nc(NCCO)[nH]c2c1 | 3.7%
Cn1cc(/C=N/n2cnc3scc(-c4ccccc4)c3c2=O)c2ccccc21 | 52.6% (active)
O=C(c1ccco1)N1c2ccccc2Sc2ccccc21 | 0.2%
O=C(CCn1c(=O)sc2ccccc21)NCCN1CCOCC1 | 4.4%
CCOc1cc(/C=N/n2cnnc2)cc(Br)c1O | 0.3%
CN(C)c1nc(NS(=O)(=O)c2ccc(Cl)cc2)nc(N(C)C)n1 | 35.3%
CCCCCCCC(=O)OCC(O)CO (stereo unspecified) | -0.9%
CCOc1ccc(C(=O)N2CCCC2)cc1OC | 4.1%
CCOC(=O)c1c(C)[nH]c(C(=O)OCC(=O)Nc2cc(C)ccc2OC)c1C | -1.2%
CS(=O)(=O)c1nc(-c2ccccc2)cc(C(F)(F)F)n1 | 59.4% (active)
O=C(NCc1ccncc1)Nc1ccc(F)cc1 | 14.7%
